Measured values from PubChem BioAssay (Tox21).
Records with an inconclusive call do not appear. The source made the active and inactive calls. Unless noted, the call rests on the fitted dose curve; in most records, active means well fitted curve in the direction sought with a large enough effect in the repeat runs; inconclusive means weak or mixed curves; inactive means no such curve, though single readings can be large; an effect the other way counts as inactive or inconclusive.

What was measured:
[1] = qHTS assay to identify small molecule agonists of H2AX (AID 1224845; active means well fitted activation curve with a large enough effect in the signal ratio in the repeat runs, not every such curve was filed as active; the % refers to the signal ratio)
Summary of the method: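 Wild-type CHO-K1 cells plated overnight, then exposed 3 hr at 37C to compounds at 15 concentrations (0.76% DMSO). Lysed, then HTRF anti-pH2AX(S139)-cryptate/anti-H2AX-d2 detection after 24 hr at room temperature; emissions 665 and 620 nm.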

[2] = qHTS assay to identify small molecule agonists of H2AX - cell viability counter screen (AID 1224847; calls by dose curve; further: top concentration of the series differs between compounds; nearly all actives have a fitted effect of over 30% in size)
Summary of the method: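 Viability of CHO-K1 (wild type) cells after 3 hr compound exposure was measured by CellTiter-Glo luminescence.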

[3] = qHTS assay to identify small molecule antagonists of the estrogen related receptor (ERR) signaling pathway from Tox21 library (AID 1224848); further: nearly all actives have a fitted effect of over 50% in size
Summary of the method: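 First, 2,000 ERR cells per well were plated and held 6 h at 37 C/5% CO2. Next, compounds in DMSO were pinned in and left 18 h at 37 C. Finally, ONE-Glo was added and luminescence read after 30 min at room temperature.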

[4] = qHTS assay to identify small molecule agonists of the estrogen related receptor (ERR) signaling pathway from Tox21 library (AID 1224849; calls by dose curve; further: nearly all actives have a fitted effect of over 15% in size); settings: ERR reporter cell line, ONE-Glo luciferase, 18 h; at 92.4 µM (top of the series) unless noted
Summary of the method: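 Luciferase activity in ERR pathway reporter cells served as the agonist readout; exposure lasted 18 h at 37 C, with ONE-Glo detection after 30 min at room temperature.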

[5] = qHTS RealTime-Glo MT Cell Viability Assay in HepG2 cells - 24 hour (AID 1224867); further: nearly all actives have a fitted effect of over 50% in size
Summary of the method: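 qHTS, HepG2, 600 cells/well, RealTime-Glo (NanoLuc + prosubstrate) added with cells; 5 h preincubation; DMSO compound addition; 37 C; luminescence at 0/8/16/24/32/40 h.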

[6] = qHTS RealTime-Glo MT Cell Viability Assay in HEK293 cells - 32 hour (AID 1224868); further: top concentration of the series differs between compounds; nearly all actives have a fitted effect of over 50% in size
Summary of the method: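 Assay medium contained NanoLuc luciferase plus cell-permeant prosubstrate, added with HEK293 cells at 600 cells/well. After 5 h at 37 C/5% CO2 compounds were added; plates stayed at 37 C for 40 h with serial luminescence reads.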

[7] = A CellTox Green Cytotoxicity Assay to monitor cytotoxicity in HEK293 cells - 0 hour (AID 1224869); further: nearly all actives have a fitted effect of over 50% in size
Summary of the method: (§1)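 Real-time, in one plate: 600 HEK293 cells/well with dead-cell DNA dye, pinned compound after 5 h, 37 C incubation over 40 h; viable cells give no appreciable fluorescence.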

[8] = qHTS RealTime-Glo MT Cell Viability Assay in HepG2 cells - 40 hour (AID 1224870); further: nearly all actives have a fitted effect of over 50% in size; further: potency means the concentration at half of the fitted maximal effect
Summary of the method: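 HepG2 cells mixed with RealTime-Glo MT reagents (NanoLuc plus cell-permeant prosubstrate) were seeded at 600 cells/well, incubated 5 h at 37 C/5% CO2, then pinned with compounds in DMSO; nonlytic luminescence tracked viability during 40 h treatment.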

[9] = A CellTox Green Cytotoxicity Assay to monitor cytotoxicity in HEK293 cells - 40 hour (AID 1224871); further: nearly all actives have a fitted effect of over 45% in size
Summary of the method: as §1

[10] = qHTS assay to identify small molecule agonists of the hypoxia (HIF-1) signaling pathway (AID 1224846; active means well fitted activation curve with a large enough effect in the signal ratio in the repeat runs, not every such curve was filed as active; the % refers to the signal ratio)
Summary of the method: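 ME-180 HRE-bla reporter cells; compounds in DMSO, 17 h at 37C; read-out beta-lactamase via CCF4-AM FRET.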
On the % scale 0 is the no-effect control and ±100 the full control effect.

CC(C)[N+](C)(CCC(C(N)=O)(c1ccccc1)c1ccccc1)C(C)C
inactive: outcome [1] | Potency [2] | Potency [3] | activity change, positive = activation [4] 4.04% [at 42.5 µM] | Potency [5] | Potency [6] | outcome [7] | Potency [9]
active: Potency [8] 19 µM

C=CC=O
inactive: outcome [1] | outcome [10] | Potency [2] | Potency [8] | Potency [9]

[O-][Br+2]([O-])O
inactive: outcome [1] | outcome [10] | Potency [2] | Potency [5] | Potency [8] | Potency [9]

CCN1CCCC1CNC(=O)C(O)(c1ccccc1)c1ccccc1 (stereo not given)
inactive: outcome [1] | outcome [10] | Potency [2] | Potency [6] | outcome [7] | Potency [9]

O=c1[nH]oc2c1CCNC2
inactive: outcome [1] | Potency [2] | Potency [3] | activity change, positive = activation [4] 0.599% [at 42.5 µM] | Potency [5] | Potency [6] | outcome [7] | Potency [8] | Potency [9]

N#CN
inactive: outcome [1] | outcome [10] | Potency [2] | Potency [6] | outcome [7] | Potency [8] | Potency [9]

CC#Cc1cc(C)nc(Nc2ccccc2)n1
inactive: outcome [1] | outcome [10] | Potency [2] | Potency [5] | Potency [8] | Potency [9]

CC(C)(O)C(Cl)(Cl)Cl
inactive: outcome [1] | outcome [10] | Potency [2] | Potency [5] | outcome [7] | Potency [8] | Potency [9]

CCCCCCCCBr
inactive: outcome [1] | outcome [10] | Potency [2] | Potency [5] | outcome [7] | Potency [8] | Potency [9]

O=C(O)C(Cl)Br (stereo not given)
inactive: outcome [1] | outcome [10] | Potency [2] | Potency [5] | outcome [7] | Potency [8] | Potency [9]

CC(O)CCl (stereo not given)
inactive: outcome [1] | outcome [10] | Potency [2] | outcome [7] | Potency [9]

CCOC1Oc2ccc(OS(C)(=O)=O)cc2C1(C)C (stereo not given)
inactive: outcome [1] | outcome [10] | Potency [2] | Potency [5] | outcome [7] | Potency [8] | Potency [9]

NNCc1ccccc1
inactive: outcome [1] | outcome [10] | Potency [2] | Potency [5] | outcome [7] | Potency [8] | Potency [9]

CCC1(c2ccccc2)CCC(=O)NC1=O (stereo not given)
inactive: outcome [1] | outcome [10] | Potency [2] | Potency [5] | outcome [7] | Potency [8] | Potency [9]
